Data as given in PubChem BioAssay (NCATS).
Results filed as inconclusive are left out. Active and inactive are the calls of the source. The call rests on the fitted dose curve.

Assays:
[1] = qHTS drug screen for cell cycle checkpoint inhibitors in PARPi-resistant BRCA-mutant ovarian cancer cell lines. (AID 1963452); settings: PEO1/OlaR viability, CellTiter-Glo luminescence, 96 h, stronger effect = lower value
Procedure, shortened: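 PEO1, PEO4 and PEO1/OlaR ovarian cancer cells, 600 per well, exposed 96 h at 37C to a dilution series. Viability read by CellTiter-Glo luminescence, normalized to DMSO and empty wells; activity summarized as Z-AUC.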

[2] = qHTS for identification of novel therapeutic agents for treatment of microphthalmiaassociated transcription factor (MiT) renal cell carcinoma (RCC) (AID 1963991); settings: CellTiter-Glo, 48 h, stronger effect = lower value
Procedure, shortened: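 Curves over 11 concentrations were fitted to CellTiter-Glo luminescence, scaled between empty wells (0%) and DMSO (100%) viability. Cells were UOK109, UOK124 and UOK145 TFE3-fusion RCC lines at 500/well, exposed 48 hours at 37 C.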

[3] = measured here: PEO1 parental Z-AUC
[4] = TFE3-RCC UOK109 viability, measured here: UOK109 Z-AUC
[5] = TFE3-RCC viability, measured here: UOK124 Z-AUC
[6] = TFE3-RCC viability, measured here: UOK145 Z-AUC

| SMILES | Z-AUC [1] | Z-AUC [1, 3] | Z-AUC ([1]; measured here: PEO4 Z-AUC) | z-score [2, 4] | z-score [2, 5] | z-score [2, 6] |
| --- | --- | --- | --- | --- | --- | --- |
| CS(=O)c1ccc(-c2nc(-c3ccc(F)cc3)c(-c3ccncc3)[nH]2)cc1 (stereo unspecified) | 0.509 (inactive) | 0.495 | 0.786 | – | – | – |
| O=C(Nc1cc(Cl)cc2c1[nH]c1cnccc12)c1cccnc1 | 0.696 (inactive) | 0.253 | 0.368 | – | – | – |
| COCCOC(=O)C1=C(C)NC2=C(C(=O)CC(c3ccccc3OC)C2)C1c1cccc(O)c1 (stereo unspecified) | -0.198 (inactive) | 0.425 | 0.517 | – | – | – |
| C=C1C(=O)OC(CCCCCCCC)C1C(=O)O (stereo unspecified) | 0.778 (inactive) | 0.453 | 0.342 | 0.725 | 0.792 | 0.524 |
| CC(C)C(C)C=CC(C)C1CCC2C3=CC=C4CC(O)CCC4(C)C3CCC21C (stereo unspecified) | 1.48 (inactive) | 1.13 | 1.32 | 0.762 | 0.655 | 1.94 |
| CN1[C@@H]2CCC[C@@H]1CC(NC(=O)c1nn(C)c3ccccc13)C2 (stereo partly specified) | -0.105 (inactive) | -0.292 | 0.149 | 0.506 | 0.637 | 0.0896 |
| C[C@]12CC[C@@H]3c4ccc(O)cc4C[C@@H](CCCCCCCCCS(=O)CCCC(F)(F)C(F)(F)F)[C@H]3[C@H]1CC[C@H]2O (stereo partly specified) | -0.724 (inactive) | -0.171 | -1.07 | 1.23 | 0.607 | 0.767 |
| CC(=O)Oc1cc2c(s1)CCN(C(C(=O)C1CC1)c1ccccc1F)C2 (stereo unspecified) | 0.888 (inactive) | 0.469 | 0.814 | – | – | – |
| CCc1ccc(OCc2ccccc2C(=O)Nc2ccc3nc(C)cc(N)c3c2)cc1 | -0.061 (inactive) | -0.206 | -0.159 | – | – | – |
| O=C1C[C@@H](c2ccc(O)cc2)Oc2cc(O)cc(O)c21 | 0.649 (inactive) | 1.18 | 1.28 | 0.38 | 0.851 | 0.18 |
| CC1(C)Cc2c(sc(NC(=S)NC(=O)c3ccccc3)c2C(=O)O)CO1 | -0.088 (inactive) | -0.241 | 0.00999 | – | – | – |
| O=c1cc(-c2ccccc2)oc2cc(O)cc(O)c12 | 1.05 (inactive) | 1.12 | 1.3 | 0.364 | 0.638 | 0.538 |
| CC(C)(C)c1cc(C(=O)O)c(NC(=O)Nc2ccc3[nH]ncc3c2)s1 | -0.548 (inactive) | -0.418 | -0.766 | 0.185 | -0.00808 | 0.16 |
| CC1(C)CCC(CN2CCN(c3ccc(C(=O)NS(=O)(=O)c4ccc(NCC5CCOCC5)c([N+](=O)[O-])c4)c(Oc4cnc5[nH]ccc5c4)c3)CC2)=C(c2ccc(Cl)cc2)C1 | 0.0291 (inactive) | 0.742 | 0.833 | – | – | – |
| NC(=O)c1cnc(-c2ccc(C3(N)CCC3)cc2)c(-c2ccccc2)c1 | 0.0998 (inactive) | -0.472 | -0.533 | – | – | – |
| N[C@H](CSC(c1ccccc1)(c1ccccc1)c1ccccc1)C(=O)O | 0.731 (inactive) | 0.902 | 0.85 | – | – | – |
| O=C(O)c1ccccc1C(=O)Nc1ccc(-c2ccccc2)cc1 | 1.24 (inactive) | 0.724 | 0.552 | 0.921 | 0.86 | 0.469 |
| COC1CCC(N(C(=O)C2CCC(C)CC2)c2cc(C3=CCCCC3)sc2C(=O)O)CC1 (stereo unspecified) | -0.412 (inactive) | -0.941 | -0.935 | 0.459 | 1.37 | 0.333 |
| Cc1c(NC(=O)c2ccc(C(C)(C)C)cc2)cccc1-c1cn(C)c(=O)c(Nc2ccc(C(=O)N3CCOCC3)cc2)n1 | 1.16 (inactive) | 0.745 | 0.879 | – | – | – |
| CC(C)[C@H](CO)Nc1nc(Nc2ccc(C(=O)O)c(Cl)c2)c2ncn(C(C)C)c2n1 | -0.776 (inactive) | 0.263 | 0.0501 | – | – | – |
| O=C(NCc1ccccc1)c1csc(Nc2ccncn2)n1 | -0.615 (inactive) | 0.117 | 0.922 | – | – | – |
| COc1ccc2cccc(CCNC(C)=O)c2c1 | -0.374 (inactive) | -0.478 | -0.326 | 0.892 | 0.661 | 0.732 |
| Cc1ccc(/C=N/NC(=O)c2ccccc2Oc2ccccc2)o1 | 0.785 (inactive) | 0.523 | 0.656 | – | – | – |
| CC(C)(C)Cn1c(N)nc2ccc(-c3[nH]c(C(C)(C)C)nc3-c3ccc(F)cc3)nc21 | -0.716 (inactive) | -1.14 | -1.15 | – | – | – |
| CO[C@H]1C[C@@H]2CC[C@@H](C)[C@@](O)(O2)C(=O)C(=O)N2CCCC[C@@H]2C(=O)O[C@H]([C@@H](C)C[C@@H]2CC[C@H](O)[C@H](OC)C2)CC(=O)[C@H](C)C=C(C)[C@@H](O)[C@@H](OC)C(=O)[C@H](C)C[C@H](C)C=CC=CC=C1C | -0.986 (inactive) | -0.581 | -0.84 | -0.128 | 1.08 | -0.61 |
| CCOC(CN1C(=O)[C@](CC(=O)Nc2ccc(C)cc2)(NC(=O)Nc2ccc(C)cc2)c2ccccc21)OCC | 1.21 (inactive) | 1.06 | 1.28 | – | – | – |
